Screening data from PubChem BioAssay.
CCT chaperon mod: High-Throughput Screening for Modulators of Cytosolic Chaperonin Activity; 360,000 compounds, 0.3% hits; purified chaperonin ATPase assay, HTRF ADP detection, 30 min; activity change, % (no concentration beside the values), hits read low; in the data active means activity change below about -30%
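ATPase activity: ADP formed was measured by HTRF Transcreener (665/615 nm ratio) after 30 min at 37 deg C with 10 uM ATP. Compounds screened at one 76 uM concentration against 40 or 20 nM TRiC in Tris pH 7.4/KCl/MgCl2/DTT buffer.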
Sfp inh: qHTS Assay for Inhibitors of Bacillus subtilis Sfp phosphopantetheinyl transferase (PPTase) | Biochemical Sfp PPTase activity, qHTS | 310,000 compounds, 3.5% hits | 4'-phosphopantetheinyl transferase ffp (Bacillus subtilis), Q9F4F7 | Potency, µM, actives largely listed as inhibitors | AID 1490, 2009;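 further: the enzyme is Sfp with the accession as filed and its product quenches rhodamine fluorescence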
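With Hepes-Na pH 7.6 buffer containing 10 mM MgCl2, Sfp (15 nM) modified BHQ-2-YbbR (12.5 uM) using rhodamine-CoA (5 uM). Two reads 30 minutes apart at 525/598 nm yielded each well's rate.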
PLK1 PBD inh: qHTS for Inhibitors of PLK1-PDB (polo-like kinase 1 - polo-box domain): Primary Screen | Serine/threonine-protein kinase PLK1 (Homo sapiens), P53350 | Plk1 PBD binding of FITC phosphopeptide, fluorescence polarization | Potency, µM, actives largely listed as inhibitors | 360,000 compounds, 2.8% hits; further: series mostly up to about 57 µM; nearly all actives have a fitted effect of over 65% in size
Mm-Cpn inhibitor: Inhibitors of TCP-1 ring complex (TRiC) of Methanococcus maripaludis (MmCpn): qHTS; Potency, µM (doses to about 76.9 µM), hits mostly inhibitors; Chaperonin Mm-Cpn (Methanococcus maripaludis); purified Mm-Cpn ATPase, ADP Transcreener TR-FRET; 330,000 compounds, 0.031% hits; further: nearly all actives have a fitted effect of over 80% in size
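Purified archaeal Mm-CPN (25nM final) preincubated 10 min at 37degC with compound, then 10uM ATP for 30 min at 37degC; ADP measured by HTRF Transcreener TR-FRET; buffer 30 mM TRIS pH 7.4, 100mM KCl, 5mM MgCl2, 1mM DTT.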
G9a inh: qHTS Assay for Inhibitors of Histone Lysine Methyltransferase G9a. Histone-lysine N-methyltransferase EHMT2 (Homo sapiens), Q96KQ7. G9a H3K9 monomethylation, AlphaScreen, 2 h. Potency, µM (top dose mostly 102 µM), usual class: inhibitors. 350,000 compounds, 8.8% hits; further: nearly all actives have a fitted effect of over 75% in size
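Readings reflect AlphaScreen signal from monomethyl-H3K9 antibody detection. HMT at 20 nM; substrate b-H3K9 500 nM; cofactor SAM 20 uM; 2 h RT reaction; compounds tested as titrations in qHTS with 15 min preincubation.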
VDR inhibitor: Inhibitors of the vitamin D receptor (VDR): qHTS; VDR-SRC2-3 peptide fluorescence polarization, 2 h; Vitamin D3 receptor (Homo sapiens), P11473; 400,000 compounds, 0.93% hits; Potency, µM, most hits filed as inhibitors
Target sequence (P11473 whole entry, looked up): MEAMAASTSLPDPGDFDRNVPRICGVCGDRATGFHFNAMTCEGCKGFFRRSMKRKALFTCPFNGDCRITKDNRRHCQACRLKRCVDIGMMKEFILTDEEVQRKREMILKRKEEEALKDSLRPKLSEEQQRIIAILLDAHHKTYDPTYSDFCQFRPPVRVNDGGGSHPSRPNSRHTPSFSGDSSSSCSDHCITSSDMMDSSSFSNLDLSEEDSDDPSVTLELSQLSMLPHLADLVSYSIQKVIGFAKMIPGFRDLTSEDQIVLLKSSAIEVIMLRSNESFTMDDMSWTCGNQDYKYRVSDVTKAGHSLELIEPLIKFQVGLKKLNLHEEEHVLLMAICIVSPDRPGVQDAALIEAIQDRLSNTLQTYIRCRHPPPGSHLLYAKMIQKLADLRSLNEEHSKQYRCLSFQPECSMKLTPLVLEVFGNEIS
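VDR–SRC2-3 interaction, FP format. Cmpds 23 nl via pintool, brief spin, 2 h ambient incubation.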
Hits are given with their value; - = inactive; ? = inconclusive; . = not tested or not shown; [ ] = dose if it differs, or a comment. An excerpt weighted towards active compounds, which were near 10% of everything screened. Unless noted, the call rests on the fitted dose curve; in most records, active means well fitted curve in the direction sought with a large enough effect; inconclusive means small, poorly fitted or top-dose-only effect, or another doubt; inactive means no such curve, though single readings can be large; an effect the other way counts as inactive or inconclusive.

SMILES	CCT chaperon mod	Sfp inh	PLK1 PBD inh	Mm-Cpn inhibitor	G9a inh	VDR inhibitor
O=C(Nc1ccc2nc(SCC(=O)N3CCOCC3)sc2c1)c1ccc(F)cc1	.	.	.	.	-	-
CC(=O)O[C@@H]1C[C@H]2C(C)(C)C(=O)C=C[C@]2(C)[C@H]2CC[C@@]3(C)[C@H](c4ccoc4)OC(=O)[C@H]4O[C@]43[C@@]21C	-	-	-	-	-	-
COc1ccc(OCC(=O)Nc2cc(-c3nc4ccccc4o3)ccc2Cl)cc1	.	.	.	.	-	-
CCOC(=O)c1c(NC(=O)c2ccc(OC)c(OC)c2)sc2c1CCCCC2	.	.	.	.	8.91µM	-
COCCN1C=C2C(=O)C(C)(OC(=O)CCC(=O)OC)C(=O)C(Br)=C2C=C1c1ccc(OC)cc1 (configuration not stated)	-	-	?	.	.	22µM
CNCCCOc1ccc(C(C)(C)c2ccccc2)cc1	.	56µM	.	-	7.9µM	.
CCCn1nc(C(=O)NNC(=O)CSC(C)C(=O)Nc2cc(C)on2)c2ccccc2c1=O (configuration not stated)	-	-	-	-	22µM	-
N#Cc1c(N2CCN(C(=O)c3ccco3)CC2)nc(-c2ccccc2)c2c1CCCC2	-	44.7µM	-	-	-	-
S=C(NCc1ccco1)Nc1ccc(Cl)cn1	-	-	?	-	8.9µM	-
Cc1nn(C)c(-c2n[nH]c(=S)n2-c2ccccc2)c1Cl	-	-	-	-	3.16µM	-
Cc1cc(C)n2c(SCC(O)=C(C#N)c3nc4ccccc4[nH]3)nnc2n1	-	.	-	.	.	-
COc1ccc(C(CC(=O)O)NC(=O)COc2ccccc2)cc1OC (configuration not stated)	-	-	-	-	79µM	-
CCOc1ccc(C(=O)N2CCC(c3ccncc3)CC2)cc1	.	.	.	.	-	-
CCOc1cccc(NC(=O)/C(C#N)=C\c2cccnc2)c1	-	-	19µM	-	71µM	?
COc1ccc(C(=O)NCC(c2ccc3c(c2)OCO3)N2CCN(C)CC2)cc1OC (configuration not stated)	.	.	.	.	-	-
Cc1ccc(CO)cc1Nc1ncnc2onc(-c3ccc(F)cc3)c12	.	.	.	.	-	-
CNCCOc1nc(N2CCOCC2)nc(C)c1[N+](=O)[O-]	-	-	-	-	-	-
O=C(N/N=C/c1ccc([N+](=O)[O-])o1)c1cc(-c2ccncc2)nc2ccccc12	-	-	-	-	-	-
CCOC(=O)c1cnc(SCC(=O)N2CCN(c3ccccc3)CC2)nc1N	-	-	-	-	35µM	-
CC(=O)Nc1ccc(S(=O)(=O)NCC(=O)N2CCN(S(=O)(=O)c3cccs3)CC2)cc1	-	.	15µM	-	-[12.7 µM]	-
CCOc1ccccc1C(=O)NCc1ccc2c(c1)CCN2C(C)=O	.	.	.	.	-	-
O=C(N/N=C/C(Br)=C/c1ccccc1)c1ccccc1F	-	-	?	-	-	?
Cc1noc(C)c1COC(=O)c1cc2c(C)nn(-c3ccc(F)cc3)c2s1	-	-	-	-	-	-
CCC(=O)Nc1ccc(CC)cc1-c1nc2ccccc2n(CC(=O)Nc2cccc(Cl)c2)c1=O	.	.	.	.	-	-
Cc1ccc(NC(=O)Cn2ncc3c4ccccc4n(Cc4ccccc4)c3c2=O)cc1Cl	.	.	.	.	-	-
CCCCN(CC)CCCNC(=S)Nc1ccc2nc(N3CCN(CC)CC3)cc(C)c2c1	-	-	-	-	50µM	-
CS(=O)(=O)c1nc(-c2ccccc2)cc(-c2ccccc2)c1C#N	-	-	-	-	-[12.7 µM]	-
Cc1ncc(CO)c2c1Oc1nc(-c3ccccc3)nc(SCC(=O)Nc3cccc(O)c3)c1C2	-	-	-	-	-	-
COc1ccc(C2C(C(C)=O)=C(O)C(=O)N2CCCn2ccnc2)cc1OC (configuration not stated)	-	-	-	-	50.1µM	-
